In article PMC5540273 (PLoS ONE, 2017):

Columns and labels:
AAK1 = settings: concentration: 1 μM, replicates: in singlicate; n = 1
ABL1-nonphosphorylated = settings: concentration: 1 μM, replicates: in singlicate; n = 1
ABL1-phosphorylated = settings: concentration: 1 μM, replicates: in singlicate; n = 1
ABL2 = settings: concentration: 1 μM, replicates: in singlicate; n = 1
ACVR1B = settings: concentration: 1 μM, replicates: in singlicate; n = 1
ACVR1 = settings: concentration: 1 μM, replicates: in singlicate; n = 1
ACVR2A = settings: concentration: 1 μM, replicates: in singlicate; n = 1
ACVR2B = settings: concentration: 1 μM, replicates: in singlicate; n = 1
ACVRL1 = settings: concentration: 1 μM, replicates: in singlicate; n = 1
ADCK3 = test system: T1, ADCK3; settings: concentration: 1 μM, replicates: in singlicate; n = 1
T1 construct: gene CABC1

ADCK4 = settings: concentration: 1 μM, replicates: in singlicate; n = 1
AKT1 = settings: concentration: 1 μM, replicates: in singlicate; n = 1
AKT2 = settings: concentration: 1 μM, replicates: in singlicate; n = 1
AKT3 = settings: concentration: 1 μM, replicates: in singlicate; n = 1
ALK = settings: concentration: 1 μM, replicates: in singlicate; n = 1
AMPK-alpha1 = test system: T2, AMPK-alpha1; settings: concentration: 1 μM, replicates: in singlicate; n = 1
T2 construct: gene PRKAA1

YSK4 = test system: T3, YSK4
T3 construct: gene MAP3K19

p38-alpha = test system: T4, p38-alpha
T4 construct: gene MAPK14

p38-beta = test system: T5, p38-beta
T5 construct: gene MAPK11
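Throughout, for %Inh: KINOMEscan kinase panel screen.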
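Throughout, for Kd: kd values determined as follow-up on hits from a single-replicate KINOMEscan panel screen.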

| Compound | %Inh (AAK1) [%] | %Inh (ABL1-nonphosphorylated) [%] | %Inh (ABL1-phosphorylated) [%] | %Inh (ABL2) [%] | %Inh (ACVR1B) [%] | %Inh (ACVR1) [%] | %Inh (ACVR2A) [%] | %Inh (ACVR2B) [%] | %Inh (ACVRL1) [%] | %Inh (ADCK3) [%] | %Inh (ADCK4) [%] | %Inh (AKT1) [%] | %Inh (AKT2) [%] | %Inh (AKT3) [%] | %Inh (ALK) [%] | %Inh (AMPK-alpha1) [%] | Kd (YSK4) [nM] | Kd (p38-alpha) [nM] | Kd (p38-beta) [nM] |
| --- | --- | --- | --- | --- | --- | --- | --- | --- | --- | --- | --- | --- | --- | --- | --- | --- | --- | --- | --- |
| Cc1c(Cn2c(C)nn3c(=O)cc(N4CCOC(C)C4)nc23)cccc1C(F)(F)F (stereo not drawn) [GSK2344444] | 0 | 0 | 0 | 11 | 0 | 0 | 22 | 0 | 5 | 3 | 0 | 0 | 6 | 0 | 0 | 0 |  |  |  |
| NS(=O)(=O)c1cccc(-c2ccc3ncc(N4CCOCC4)nc3c2)c1 [GSK1535721] | 26 | 1 | 0 | 0 | 0 | 21 | 0 | 0 | 0 | 28 | 9 | 0 | 4 | 0 | 6 | 1 | 3400 |  |  |
| Cl.Oc1cccc(Nc2ccnc3cc(-c4ccncc4)ccc23)c1 [GW494601] | 42 | 100 | 99.9 | 99.4 | 67 | 99.8 | 97.2 | 95 | 81 | 1 | 68 | 0 | 0 | 0 | 47 | 0 |  |  |  |
| Cc1nnc(-c2ccc3ncc(-c4ccc(S(C)=O)cc4)n3c2)o1 (stereo not drawn) | 41 | 44 | 6 | 7 | 0 | 0 | 0 | 0 | 0 | 0 | 18 | 3 | 15 | 2 | 40 | 1 |  |  |  |
| Cc1nnc(-c2ccc(C)c(-c3ccc(C(=O)Nc4ccc(NS(C)(=O)=O)cc4)cc3)c2)o1 [GW702865] | 0 | 0 | 0 | 0 | 0 | 0 | 0 | 0 | 0 | 20 | 14 | 0 | 12 | 0 | 6 | 17 |  | 140 |  |
| Cl.Nc1ncnc2occ(-c3ccc(NC(=O)Nc4cc(C(F)(F)F)ccc4F)cc3)c12 [SB-707548] | 0 | 99.1 | 50 | 81 | 0 | 1 | 81 | 2 | 0 | 10 | 28 | 0 | 0 | 0 | 75 | 5 |  |  |  |
| O=C(NCCCN1CCOCC1)c1cccc(Nc2nccc(Nc3ccc(Oc4ccccc4)cc3)n2)c1 [GW663929] | 8 | 73 | 45 | 47 | 0 | 14 | 0 | 5 | 0 | 15 | 36 | 0 | 11 | 0 | 7 | 0 |  |  |  |
| CCc1nc(-c2cccc(C)c2)c(-c2ccnc(NCc3ccccc3)c2)s1 | 10 | 35 | 7 | 21 | 0 | 0 | 11 | 0 | 0 | 15 | 0 | 4 | 22 | 0 | 0 | 3 |  | 150 |  |
| Cc1ccc(NC(=O)c2ccnc(N3CCN(C)CC3)c2)cc1-c1ccc(C(=O)NCC2CC2)cc1 [GW775604] | 0 | 45 | 0 | 0 | 0 | 0 | 16 | 0 | 0 | 1 | 0 | 0 | 0 | 6 | 0 | 0 |  |  |  |
| Cc1ccc(C(=O)NCC(N)=O)cc1-n1c(C)cc(OCc2ccc(F)cc2F)c(Br)c1=O | 0 | 57 | 33 | 27 | 11 | 11 | 0 | 4 | 28 | 27 | 2 | 29 | 19 | 0 | 0 | 30 |  | 0.23 | 10 |
| COCCNC(=O)c1ccc(-c2cc(C(=O)NC3CC3)cc(F)c2C)cc1 [GW868318] | 0 | 43 | 28 | 12 | 17 | 7 | 12 | 0 | 9 | 14 | 0 | 0 | 15 | 26 | 51 | 20 |  | 7.3 | 88 |
